Screens: PubChem BioAssay, National Center for Advancing Translational Sciences (NCATS)
In the library only some 3.8% were active in any assay of this set; here they are far more common.
IDH1 R132H inh = qHTS for Inhibitors of mutant isocitrate dehydrogenase 1 (IDH1): qHTS | hit rate 0.093% among 390,000 | Potency, µM (doses to about 76.6 µM), for the others: top-dose activity change, negative = inhibition, actives largely listed as inhibitors | IDH1-R132H enzyme, NADPH consumption, diaphorase/resazurin fluorescence | AID 602179, 2012 | Isocitrate dehydrogenase [NADP] cytoplasmic (Homo sapiens), O75874; further: on the % scale 0 is the no-effect control and ±100 the full control effect; nearly all actives have a fitted effect of over 65% in size
Target sequence (O75874 whole entry R132H, stated change not applied): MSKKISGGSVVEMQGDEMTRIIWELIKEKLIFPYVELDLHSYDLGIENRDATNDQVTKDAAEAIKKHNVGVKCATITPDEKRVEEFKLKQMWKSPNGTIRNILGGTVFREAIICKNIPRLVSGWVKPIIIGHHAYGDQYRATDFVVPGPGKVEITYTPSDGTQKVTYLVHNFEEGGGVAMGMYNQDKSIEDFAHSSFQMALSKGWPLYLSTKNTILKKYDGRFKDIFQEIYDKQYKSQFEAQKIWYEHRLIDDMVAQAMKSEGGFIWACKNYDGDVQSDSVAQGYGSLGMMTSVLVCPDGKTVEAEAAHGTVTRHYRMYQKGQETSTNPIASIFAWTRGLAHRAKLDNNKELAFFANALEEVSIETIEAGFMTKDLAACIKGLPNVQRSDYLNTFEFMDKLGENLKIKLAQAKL
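IDH1-R132H (0.5 ug/mL dispensed) in pH 7.5 Tris buffer was preincubated 30 min with compound, then given a substrate mix of 0.016 mM NADPH and 2 mM alpha-KG for 80 min at room temperature; remaining NADPH was read by diaphorase/resazurin fluorescence.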
Nrf2 activator = qHTS of Nrf2 Activators; AREc32 ARE-luciferase reporter (MCF7-derived line), luminescence, 24 h; Potency, µM (series often up to 46.1 µM), for inactives: top-dose activation, usual class: activators; hit rate 0.31% among 410,000; further: % of control where 0% means no effect; nearly all actives have a fitted effect of over 65% in size
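Cells of the AREc32 ARE-luciferase line are plated in OPTI-MEM containing 5% FBS and left overnight at 37 deg C. Compounds are pinned in, incubation continues 24 hr, and firefly luciferase signal is then measured.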
ELG1 repair inh = qHTS screen for small molecules that inhibit ELG1-dependent DNA repair in human embryonic kidney (HEK293T) cells expressing luciferase-tagged ELG1 | HEK293T ELG1-luciferase reporter, luminescence, 16 h; DNA damage induced by 5-fluorouridine | Potency, µM (highest dose often 46.1 µM), for inactives: top-dose activity change, negative = inhibition, most hits filed as inhibitors | hit rate 2.3% among 330,000; further: on the % scale 0 is the no-effect control and ±100 the full control effect; nearly all actives have a fitted effect of over 55% in size
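HEK293T cells expressing luciferase-tagged ELG1 (2,000/well) received 5-Fluorouridine plus compound or DMSO for 16 hr at 37 °C. Luciferase was read by ONE-Glo luminescence after 30 min at room temperature.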
A549 viability = Nrf2 qHTS screen for inhibitors: counterscreen for cytotoxicity; hit rate 0.16% among 390,000; AID 504648, 2011; Potency, µM (titrated, usually from 46 µM), for the others: top-dose activity change, negative = cytotoxicity, most hits filed as inhibitors; A549 ARE-Fluc cells, CellTiter-Fluor viability, 18-24 h; further: on the % scale 0 is the no-effect control and ±100 the full control effect
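Cytotoxicity counterscreen: CellTiter-Fluor fluorescence was measured in A549 ARE_Fluc cells after 18-24 h of compound exposure in a concentration series. The subsequent BugLite luminescent read reports ARE-luciferase activity.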
Nrf2 block = Nrf2 qHTS screen for inhibitors; A549 ARE-Fluc reporter, luciferase luminescence, 18-24 h; hit rate 2.1% among 360,000; Potency, µM (highest dose often 46 µM), for the others: at the highest dose activity change, negative = inhibition, usual class: inhibitors; further: on the % scale 0 is the no-effect control and ±100 the full control effect; nearly all actives have a fitted effect of over 60% in size
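Cells were seeded and rested 2 h, then exposed to compounds for 18-24 h. CellTiter-Fluor was read first as a viability measure. BugLite was added 15 min before the final luminescent read of ARE-luciferase activity in A549 cells.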
An asterisk follows results filed as active; ? = inconclusive; · = not tested or not shown; [ ] = another dose, or the depositor's remark. The call rests on the fitted dose curve; in most records, active means well fitted curve in the direction sought with a large enough effect; inconclusive means small, poorly fitted or top-dose-only effect, or another doubt; inactive means no such curve, though single readings can be large; an effect the other way counts as inactive or inconclusive. Potency means the concentration at half of the fitted maximal effect.

SMILES	IDH1 R132H inh	Nrf2 activator	ELG1 repair inh	A549 viability	Nrf2 block
CC(=O)CSc1nnc2[nH]c(=O)cc(N)n12	24%	0%	·	1%	·
O=C1N[C@@H](c2ccccc2)COC(=O)[C@@H](Cc2ccc(F)cc2)CC/C=C/C[C@@H]1CC(=O)N(CCO)Cc1ccccc1	-6%	1%	26µM*	-25%	?
CC(Sc1nnc(Cc2cccs2)n1C)C(=O)Nc1ccc(C(N)=O)cc1 (stereo not given)	-4%	0%	14%	-1%	-1%
C/C(N)=C(/C#N)C(=O)CSc1nc2scc(-c3ccccc3)c2c(=O)n1C	-6%	0%	?	1%	15µM*
O=C(NC1CCCCC1)c1ccc(CSc2nc3ccncc3n2Cc2cccc(F)c2)cc1	-6%	5%	·	-25%	?
O=C(Nc1ccccc1F)c1ccc2ncsc2c1	6%	1%	?	-11%	?
Nc1ccccc1SC(CC(=O)c1ccccc1)c1cccc([N+](=O)[O-])c1 (stereo not given)	12%	5µM*	·	·	·
c1cnc2c(c1)ncc1cscc12	-5%	0%	?	1%	10%
COc1cc2[nH]c(=S)nc(NC3CCCCCC3)c2cc1OC	-13%	9%	?	2%	1%
O=C(Nc1ccccc1O)c1ccc(NS(=O)(=O)c2cccc3cccnc23)cc1	12%	11µM*	?	10%	-10%
O=S(=O)(c1ccc2c(c1)OCCO2)C1CCN(S(=O)(=O)c2c(F)cccc2F)CC1	·	·	·	-3%	14%
COc1ccc(C(=O)N2CCN(c3nc4ccccc4o3)CC2)cc1OC	1%	0%	?	2%	18µM*
O=C(c1ccccc1)c1ccc(C(=O)N2CCCC(C(F)(F)F)C2)cc1 (stereo not given)	7%	0%	-9%	-3%	-3%
CC(C)(C)/C(O)=C/c1nc2cc(Cl)ccc2oc1=O	23%	10µM*	?	-4%	10%
O=C(/C=C/c1ccc(OC(F)F)cc1)Nc1cccc(S(=O)(=O)N2CCOCC2)c1	-5%	-2%	23µM*	?	?
CCc1cccc(C)c1NC(=O)c1cnn(-c2ccc(OC)cc2)c1C1CCN(C(=O)OC(C)(C)C)CC1	5%	-1%	·	-15%	23µM*
Cc1ccc(C(=O)Oc2ccc(/C=C3\C(=N)N4N=C(N5CCOCC5)SC4=NC3=O)cc2)cc1	6%	0%	?	5%	7.3µM*
COc1cccc(NC(=S)NCCC(c2ccccc2)c2ccccc2)c1	2%	1%	-8%	9%	·
Cc1nn2c(C)c(C(=O)NCC(C)c3ccccc3)cnc2c1-c1ccccc1 (stereo not given)	-8%	4%	·	0%	-2%
COc1ccc(C2Nc3ccc(NC(C)=O)cc3C(=O)N2Cc2cccc(Cl)c2)cc1COc1ccc(NC(C)=O)cc1 (stereo not given)	·	·	·	-6%	?
Nc1nc(CSC(=S)N2CCN(c3ccccc3)CC2)nc(Nc2ccccc2)n1	2%	3%	?	-7%	16µM*
COc1ccc(NC(c2ccccc2)c2ccncc2)cc1 (stereo not given)	6%	0%	26µM*	-1%	-20%
C=CCn1c(SCC(=O)N2CCOCC2)nc2sc(CC)cc2c1=O	5%	0%	?	-20%	?
O=C(CCCn1c(=O)[nH]c2ccsc2c1=O)N1CCN(c2cccc(C(F)(F)F)c2)CC1	-4%	0%	·	-12%	-13%[9.27 µM]
CC(=O)c1ccc(-c2csc3ncnc(Sc4nnnn4C)c23)cc1	·	·	·	-2%	?
SMILES	IDH1 R132H inh	Nrf2 activator	ELG1 repair inh	A549 viability	Nrf2 block
COc1cc2c(cc1OC)CN(C(=O)/C=C/c1ccc([N+](=O)[O-])cc1)CC2	5%	5%	-19%	2%	-5%
COc1nnc(-c2ccc(N3CCCCC3)c(N)c2)c2ccccc12	2%	6%	·	-11%	21µM*
O=C1c2cccc3c(Nc4ccccc4Cl)c([N+](=O)[O-])cc(c23)C(=O)N1CCO	-25%	7%	-18%	·	13µM*
CC(CNC(=O)Cc1ccc(NC(=O)N2CCSc3ncccc32)cc1)c1ccccc1 (stereo not given)	-9%	0%	·	1%	?
CCN1CCOC(=O)C1CC(=O)Nc1cc(Cl)ccc1OC (stereo not given)	-8%	8%	·	-15%	-34%
N#CCCn1cc(/C=N/O)c(-c2ccccc2)n1	5%	0%	23µM*	12%	-4%
CCN(CC)CCCN(C(=O)c1ccco1)c1nc(-c2ccc(Cl)cc2)cs1	-5%	0%	0%	-18%	-5%
Cc1ccc(NC(=O)c2cnc(N3CCN(c4ccccn4)CC3)c3ccccc23)c(Br)c1	3%	-1%	?	-12%	15µM*
CCCCC(C(=O)NC1CCCC1)N(Cc1ccco1)C(=O)Cn1nnc(-c2ccc(F)cc2)n1 (stereo not given)	-1%	3%	16µM*	-7%	?
O=C(Nc1ncc2c(n1)-c1ccccc1CC2)c1ccccc1	1%	7.9µM*	0%	-3%	6%
CC(=O)Nc1ccc(N=Nc2ccccc2)cc1[N+](=O)[O-]	8%	7.9µM*	·	0%	?
CC(=O)N1c2ccc(S(=O)(=O)N3CCC(C(=O)N4CCN(c5ccccc5F)CC4)CC3)cc2CC1C (stereo not given)	0%	-1%	21µM*	2%	?
COc1ccc(CCNC(=O)COc2ccc(S(=O)(=O)NCC(C)C)cc2Cl)cc1OC	0%	-1%	?	-15%	21µM*
COc1cc(OC)c(-c2cc(C(=O)NCc3ccc(F)cc3)c3c(-c4ccccc4)[nH]nc3n2)cc1OC	-15%	-1%	·	?	·
COC(=O)Nc1ccc(S(=O)(=O)N2CCCC(C(=O)N3CCCCC3)C2)cc1 (stereo not given)	0%	2%	?	-11%	16µM*
CC1C(=O)Nc2ccc(S(=O)(=O)N3CCN(c4cccc(C(F)(F)F)c4)CC3)cc2NC1=O (stereo not given)	3%	0%	-14%	?	8.2µM*
